PubChem BioAssay (NCI)
About 79,000 compounds went through this panel and 15% of them were active in at least one assay; those are over-represented in the sample as a whole. Unmarked numbers belong to inactive results. Active and inactive are the calls of the source. Rule as the data show it: active = growth inhibition above about 70%; inactive = the rest.

Experiments:
[1] = NCI Yeast Anticancer Drug Screen. Data for the rad50 strain (AID 155);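 also: 0% = growth of vehicle-only cultures of the same strain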; settings: S. cerevisiae rad50 strain growth inhibition, stronger effect = higher value
In short: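 Growth of the mutant yeast was measured after compound exposure and referenced to vehicle-treated cultures.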

[2] = NCI Yeast Anticancer Drug Screen. Data for the mec2-1 strain (AID 157); settings: S. cerevisiae mec2-1 strain, stronger effect = higher value
In short: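 Strain: mec2-1 (DNA repair/cell cycle alteration). Compound exposure, then growth measured; inhibition expressed relative to vehicle.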

[3] = NCI Yeast Anticancer Drug Screen. Data for the sgs1 mgt1 strain (AID 161);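 also: 0% = growth of cultures given vehicle only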; settings: S. cerevisiae sgs1 mgt1 strain, stronger effect = higher value
In short: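 Read-out: growth inhibition vs vehicle controls. Cells: mutant yeast strain deficient in DNA damage repair.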

[4] = NCI Yeast Anticancer Drug Screen. Data for the cln2 rad14 strain (AID 165);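 also: 0% = growth equal to vehicle treated cultures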; settings: S. cerevisiae cln2 rad14 strain, stronger effect = higher value
In short: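 Compounds are applied to the cln2 rad14 yeast strain, and growth is then compared with that of vehicle-treated cultures to give inhibition.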

[5] = NCI Yeast Anticancer Drug Screen. Data for the bub3 strain (AID 167); settings: S. cerevisiae bub3 mutant strain, stronger effect = higher value
In short: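 Whole-cell yeast assay. The mutant strain was incubated with compounds, and growth inhibition was determined by comparison with vehicle-treated cells.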

[6] = NCI Yeast Anticancer Drug Screen. Data for the mlh1 rad18 strain (AID 175); settings: S. cerevisiae mlh1 rad18 strain growth inhibition, stronger effect = higher value
In short: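 Read-out is yeast growth inhibition, calculated against vehicle-only controls. The compound was applied to a strain engineered with DNA damage repair alterations.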

[7] = at 5.0 µM (retest, dose inferred, filed as 0.5)
[8] = at 50.0 µM (retest, dose inferred, filed as 5.0)

SMILES | growth inhibition [1, 7] | growth inhibition [1, 8] | growth inhibition ([1]; at 50.0 µM) | growth inhibition [2, 7] | growth inhibition [2, 8] | growth inhibition ([2]; at 50.0 µM) | growth inhibition [3, 7] | growth inhibition [3, 8] | growth inhibition ([3]; at 50.0 µM) | growth inhibition [4, 7] | growth inhibition [4, 8] | growth inhibition ([4]; at 50.0 µM) | growth inhibition [5, 7] | growth inhibition [5, 8] | growth inhibition ([5]; at 50.0 µM) | growth inhibition [6, 7] | growth inhibition [6, 8] | growth inhibition ([6]; at 50.0 µM)
CCOC(=O)C(/N=N\c1nn[nH]n1)/N=N/c1ncn[nH]1 (configuration not stated) | -7% | -8% | 97.7% (active) | -28% | -6% | 99.5% (active) | -6% | -1% | 73.2% (active) | -2% | -10% | 93.2% (active) | -6% | -3% | 98.8% (active) | -7% | -5% | 99.2% (active)
Clc1ccc(-c2cc(=[N+]3CC[N+](=c4cc(-c5ccc(Cl)cc5)ss4)CC3)ss2)cc1 | 8% | 3% | 98.3% (active) | -158% | -3% | 98.2% (active) | 2% | 4% | 98.9% (active) | 5% | -9% | 95.7% (active) | 3% | -2% | 98% (active) | 7% | 4% | 98.5% (active)
Nc1c(Cl)cccc1C(=O)O | 3% | 4% | 54% | -2% | 0% | 26.8% | 1% | 6% | 45.7% | -4% | -7% | 13.4% | 3% | 1% | 23.9% | 2% | 5% | 34.9%
c1ccc(P(CCP(c2ccccc2)c2ccccc2)CCP(c2ccccc2)c2ccccc2)cc1 | 98% (active) | 98% (active) | 92.3% (active) | 94% (active) | 94% (active) | 93% (active) | 92% (active) | 92% (active) | 91% (active) | 84% (active) | 84% (active) | 5.95% | 96% (active) | 96% (active) | 92.8% (active) | 95% (active) | 95% (active) | 91.8% (active)
S=P(Nc1ccccc1)(Nc1ccccc1)Nc1ccccc1 | 21% | 94% (active) | 96.8% (active) | 18% | 94% (active) | 98% (active) | 12% | 95% (active) | 96.8% (active) | 7% | 94% (active) | 97.7% (active) | 19% | 92% (active) | 98.2% (active) | 23% | 94% (active) | 96.8% (active)
O=P1(NCCCl)OC(c2ccccc2)=CCN1CCCl (configuration not stated) | -1% | -1% | 97.9% (active) | -5% | 6% | 94.1% (active) | 1% | -1% | 99% (active) | -2% | 5% | 96% (active) | -2% | -1% | 89.6% (active) | -3% | 1% | 98.8% (active)
CCC1CC2CCC(O2)C(C)C(=O)OC(C)CC2CCC(O2)C(C)C(=O)OC(CC)CC2CCC(O2)C(C)C(=O)OC(C)CC2CCC(O2)C(C)C(=O)O1 (configuration not stated) | -7% | 71% (active) | 82.3% (active) | 23% | 88% (active) | 84.5% (active) | -1% | 74% (active) | 80.7% (active) | 25% | 79% (active) | 66.2% | -4% | 79% (active) | 79.2% (active) | -15% | 85% (active) | 73.2% (active)
C[CH2][Sn][CH2]C.c1cc[c]([Ge]([c]2ccccc2)[c]2ccccc2)cc1.c1cc[c]([Sn]([c]2ccccc2)[c]2ccccc2)cc1 | 99% (active) | 96% (active) | 99.2% (active) | 99% (active) | 98% (active) | 99.5% (active) | 100% (active) | 98% (active) | 99.5% (active) | 98% (active) | 97% (active) | 98.4% (active) | 99% (active) | 95% (active) | 99.3% (active) | 99% (active) | 97% (active) | 98.8% (active)
C/C(=N\Nc1ccccn1)C1CC[N-]C2C(O)CCCC12.C/C(=N\Nc1ccccn1)C1CC[N-]C2C(O)CCCC12.[Cu+2] (configuration not stated) | 98% (active) | 98% (active) | 99% (active) | 99% (active) | 99% (active) | 99.5% (active) | 98% (active) | 99% (active) | 99.4% (active) | 98% (active) | 97% (active) | 98.9% (active) | 99% (active) | 98% (active) | 99% (active) | 99% (active) | 98% (active) | 99.3% (active)
